In PubChem BioAssay (Tox21):
Unmarked numbers belong to inactive results. Records with an inconclusive call do not appear. A call without a number means that no potency is given here. Active and inactive are the calls of the source. Unless noted, calls follow the shape of the dose curve; as a rule, active = well fitted curve in the direction sought with a large enough effect in the repeat runs; inconclusive = weak or mixed curves; inactive = no such curve, though single readings can be large; an effect the other way counts as inactive or inconclusive.

What was measured:
[1] = qHTS assay to identify small molecule agonists of the hypoxia (HIF-1) signaling pathway - cell viability counter screen (AID 1224844; calls by dose curve; also: nearly all actives have a fitted effect of over 50% in size)
Method in brief: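 HRE-bla ME-180; 0.5% dFBS; cpd 17 h, 37C, 5% CO2; CellTiter-Glo lum., 30 min RT, post-FRET read, same wells.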

[2] = qHTS assay to identify small molecule agonists of H2AX (AID 1224845; active = well fitted activation curve with a large enough effect in the signal ratio in the repeat runs, not every such curve was filed as active; the % refers to the signal ratio; also: potency is read from the fitted curve at half-maximal effect)
Method in brief: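 Wild-type CHO-K1 cells, plated overnight, exposed 3hr at 37C to 15 concentrations (0.76% DMSO final). Lysed, then HTRF anti-pH2AX (S139) cryptate and anti-H2AX-d2 antibodies, 24 hr room temperature; 665/620 nm emission read.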

[3] = qHTS assay to identify small molecule agonists of the hypoxia (HIF-1) signaling pathway (AID 1224846; active = well fitted activation curve with a large enough effect in the signal ratio in the repeat runs, not every such curve was filed as active; the % refers to the signal ratio)
Method in brief: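 Reporter induction in HRE-bla ME-180 cells is taken as agonism: cells sit 5 hrs after plating, receive compounds or DMSO only, incubate 17 hrs at 37C under 5% CO2, and are loaded with CCF4-AM for beta-lactamase FRET measurement.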

[4] = qHTS assay to identify small molecule agonists of H2AX - cell viability counter screen (AID 1224847; calls by dose curve; also: top concentration of the series differs between compounds; nearly all actives have a fitted effect of over 30% in size)
Method in brief: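 Cells plated first: CHO-K1, 1000 per well in 10% FBS medium, incubated overnight at 37C. Then 15-point compound titration added (final DMSO 0.76%) for 3 hr. Finally CellTiter-Glo added and luminescence read.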

[5] = qHTS RealTime-Glo MT Cell Viability Assay in HepG2 cells - 24 hour (AID 1224867); also: nearly all actives have a fitted effect of over 50% in size
Method in brief: (§1)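 Luminescence read-out: viable HepG2 cells reduce a prosubstrate to a NanoLuc substrate, giving a signal proportional to live cell number. Reads taken at 0, 8, 16, 24, 32 and 40 h of compound exposure at 37 C.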

[6] = A CellTox Green Cytotoxicity Assay to monitor cytotoxicity in HEK293 cells - 0 hour (AID 1224869); also: nearly all actives have a fitted effect of over 50% in size
Method in brief: (§2)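 Tox21 screen in HEK293: membrane-impermeant cyanine dye fluoresces on binding dead-cell DNA; compound pinned 5 h post-seeding, plates held at 37 C, signal read repeatedly through 40 h.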

[7] = qHTS RealTime-Glo MT Cell Viability Assay in HepG2 cells - 40 hour (AID 1224870); also: nearly all actives have a fitted effect of over 50% in size
Method in brief: (§3)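 HepG2 cells (600/well) mixed with RealTime-Glo MT reagent, settled 5 h at 37 C/5% CO2 before compound addition. Nonlytic NanoLuc luminescence from viable-cell prosubstrate reduction read repeatedly during 40 h treatment at 37 C.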

[8] = A CellTox Green Cytotoxicity Assay to monitor cytotoxicity in HEK293 cells - 40 hour (AID 1224871); also: nearly all actives have a fitted effect of over 45% in size
Method in brief: as §2

[9] = qHTS RealTime-Glo MT Cell Viability Assay in HEK293 cells - 16 hour (AID 1224872)
Method in brief: (§4)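 Nonlytic real-time viability readout: viable cells convert prosubstrate to NanoLuc substrate, giving luminescence proportional to live cell number. HEK293, 600 cells/well, compound added after 5 h, continuous culture at 37 C.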

[10] = qHTS RealTime-Glo MT Cell Viability Assay in HepG2 cells - 8 hour (AID 1224873); also: nearly all actives have a fitted effect of over 55% in size
Method in brief: as §3

[11] = qHTS RealTime-Glo MT Cell Viability Assay in HEK293 cells - 40 hour (AID 1224874); settings: RealTime-Glo luminescence; max response: hits give low values; also: nearly all actives have a fitted effect of over 50% in size
Method in brief: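 HEK293 + NanoLuc + prosubstrate, 600 cells/well; 5 h, 37 C/5% CO2; compound 23 nL in DMSO by pintool; 37 C; luminescence read at 0, 8, 16, 24, 32 and 40 h time points.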

[12] = A CellTox Green Cytotoxicity Assay to monitor cytotoxicity in HepG2 cells - 16 hour (AID 1224876); also: nearly all actives have a fitted effect of over 45% in size
Method in brief: (§5)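 Measurements at 0, 8, 16, 24, 32 and 40 h of treatment captured CellTox Green fluorescence in HepG2 cells that had been co-plated with reagent and preincubated 5 h at 37 C/5% CO2.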

[13] = qHTS RealTime-Glo MT Cell Viability Assay in HepG2 cells - 32 hour (AID 1224877); also: nearly all actives have a fitted effect of over 55% in size
Method in brief: as §1

[14] = A CellTox Green Cytotoxicity Assay to monitor cytotoxicity in HepG2 cells - 24 hour (AID 1224878); also: nearly all actives have a fitted effect of over 45% in size; also: potency is read from the fitted curve at half-maximal effect
Method in brief: as §5

[15] = biological target: Thyrotropin receptor (Homo sapiens) (UniProt P16473); assay: qHTS assay to identify small molecule agonists of the thyroid stimulating hormone receptor (TSHR) signaling pathway (AID 1224843; calls by dose curve; also: nearly all actives have a fitted effect of over 45% in size)
Method in brief: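 HEK293/TSHR, 800 cells/well; cpd 30 min RT; add cAMP-d2 + anti-cAMP-cryptate, 1 h RT; fluorescence read on plate reader. 15-pt titration, n=3.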

[16] = A CellTox Green Cytotoxicity Assay to monitor cytotoxicity in HepG2 cells - 40 hour (AID 1224879); also: nearly all actives have a fitted effect of over 40% in size; also: potency is read from the fitted curve at half-maximal effect
Method in brief: as §5

[17] = qHTS RealTime-Glo MT Cell Viability Assay in HEK293 cells - 32 hour (AID 1224868)
Method in brief: as §4

[18] = A CellTox Green Cytotoxicity Assay to monitor cytotoxicity in HEK293 cells - 24 hour (AID 1224875); also: nearly all actives have a fitted effect of over 45% in size
Method in brief: as §2

[19] = qHTS assay to identify small molecule antagonists of the estrogen related receptor (ERR) signaling pathway from Tox21 library (AID 1224848); also: nearly all actives have a fitted effect of over 50% in size
Method in brief: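 Compounds dissolved in DMSO are pin-transferred onto ERR reporter cells (2,000 per well) that have settled for 6 h at 37 C. Plates then incubate 18 h at 37 C before ONE-Glo luciferase reagent and a luminescence read 30 min later.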

[20] = qHTS assay to identify small molecule agonists of the estrogen related receptor (ERR) signaling pathway from Tox21 library (AID 1224849; calls by dose curve; also: nearly all actives have a fitted effect of over 15% in size); settings: ERR reporter cell line, ONE-Glo luciferase, 18 h; at 92.4 µM (top of the series) unless noted
Method in brief: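 Tox21 compounds tested for ERR agonism in an NTP reporter cell line: 18 h treatment at 37 C, then ONE-Glo luminescence.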

Sequence of Thyrotropin receptor (Homo sapiens) (P16473 whole entry, looked up): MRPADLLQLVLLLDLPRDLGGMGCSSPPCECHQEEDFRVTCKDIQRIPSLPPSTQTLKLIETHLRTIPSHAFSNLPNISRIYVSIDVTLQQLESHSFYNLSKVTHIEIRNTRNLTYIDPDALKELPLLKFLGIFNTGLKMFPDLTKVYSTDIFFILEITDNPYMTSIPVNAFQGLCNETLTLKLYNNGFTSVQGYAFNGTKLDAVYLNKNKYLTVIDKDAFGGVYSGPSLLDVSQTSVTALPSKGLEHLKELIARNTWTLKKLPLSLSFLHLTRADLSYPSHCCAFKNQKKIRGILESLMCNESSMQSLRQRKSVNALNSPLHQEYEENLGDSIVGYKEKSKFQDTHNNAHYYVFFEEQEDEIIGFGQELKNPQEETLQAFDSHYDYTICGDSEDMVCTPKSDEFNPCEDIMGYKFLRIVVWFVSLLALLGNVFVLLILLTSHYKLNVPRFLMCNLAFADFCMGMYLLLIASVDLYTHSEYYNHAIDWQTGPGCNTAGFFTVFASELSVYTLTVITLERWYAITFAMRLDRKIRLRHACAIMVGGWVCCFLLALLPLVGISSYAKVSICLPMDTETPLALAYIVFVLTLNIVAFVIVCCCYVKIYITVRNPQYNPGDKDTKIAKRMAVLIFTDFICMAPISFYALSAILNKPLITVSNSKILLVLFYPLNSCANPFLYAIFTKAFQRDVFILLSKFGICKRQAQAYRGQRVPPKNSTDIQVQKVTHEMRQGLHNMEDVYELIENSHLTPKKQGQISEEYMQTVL

| SMILES | Potency [1] | Potency [2] | outcome [3] | Potency [4] | outcome [5] | Potency [6] | Potency [7] | Potency [8] | Potency [9] | outcome [10] | max response [11] [%] | Potency [12] | Potency [13] | Potency [14] | Potency [15] | Potency [16] | Potency [17] | Potency [18] | Potency [19] | activity change, positive = activation [20] |
| --- | --- | --- | --- | --- | --- | --- | --- | --- | --- | --- | --- | --- | --- | --- | --- | --- | --- | --- | --- | --- |
| O=C(O)c1cc(C(=O)O)cc([N+](=O)[O-])c1 | inactive | inactive | inactive | inactive | inactive | inactive | inactive | inactive | inactive | inactive | 8.3 | inactive | inactive | inactive |  |  |  |  |  |  |
| Nc1ncnc2c1ncn2[C@@H]1O[C@H](CO)[C@@H](O)[C@H]1O |  | 31 µM (active) |  | inactive | inactive | inactive | inactive | inactive | inactive | inactive | 6.09 | inactive | inactive | inactive | inactive | inactive |  |  |  |  |
| O=C(O)c1cccc(C(=O)O)c1C(=O)O |  | inactive |  | inactive | inactive | inactive |  | inactive | inactive | inactive | -17 |  | inactive | inactive | inactive |  | inactive | inactive |  |  |
| Nc1ccc(-c2ccc(F)cc2)cc1 | inactive | inactive |  | inactive | inactive | inactive | inactive | inactive |  | inactive | -22.4 | inactive | inactive | inactive |  | inactive | inactive | inactive | inactive | 52% (active) |
| CC[C@H](NC(C)C)[C@H](O)c1ccc(O)c2[nH]c(=O)ccc12 | inactive | inactive |  | inactive | inactive | inactive | inactive | inactive |  | inactive | 5.21 | inactive | inactive | inactive |  | inactive | inactive |  | inactive | 4.6% [at 42.5 µM] |
| CCCCOc1ccc(N)cc1 |  |  | inactive | inactive | inactive | inactive |  | inactive |  | inactive | 0.387 | inactive | inactive | inactive | inactive | inactive | inactive | inactive | inactive | 3.06% |
| CC1(COc2ccc(CC3SC(=O)NC3=O)cc2)CCCCC1 (configuration not stated) |  |  | inactive | inactive | inactive | inactive | inactive | inactive | inactive | inactive | 1.6 | inactive | inactive | inactive | inactive |  | inactive |  | inactive | 7.77% [at 42.5 µM] |
| CC(C)CC(C)(C)C |  |  | inactive | inactive | inactive |  | inactive |  |  | inactive | -17.8 |  | inactive | inactive | inactive | inactive |  |  |  | -31.7% |
| OCC(O)c1ccccc1 (configuration not stated) |  |  |  | inactive | inactive | inactive |  | inactive |  | inactive | -20.6 | inactive | inactive | inactive | inactive | inactive | inactive | inactive |  |  |
| CC(C)(C)c1cc(C=O)cc(C(C)(C)C)c1O |  | inactive |  | inactive | inactive | inactive | inactive | inactive | inactive | inactive | -0.177 |  | inactive | inactive | inactive | inactive | inactive |  |  |  |
| CCC(C(=O)O)c1ccc(N2Cc3ccccc3C2=O)cc1 (configuration not stated) | inactive | inactive | inactive | inactive | inactive | inactive | inactive | inactive | inactive | inactive | -1.19 | inactive | inactive | inactive |  | inactive | inactive | inactive |  |  |
| CCOc1ccc2c(c1)C(C)CC(C)(C)N2 (configuration not stated) |  |  | inactive | inactive | inactive | inactive | inactive |  | inactive | inactive | -1.9 |  | inactive | 49 µM (active) | inactive | 43.6 µM (active) | inactive |  |  |  |
| O=C(OCCCCCOC(=O)c1ccccc1)c1ccccc1 | inactive | inactive | inactive | inactive | inactive | inactive | inactive | inactive |  | inactive |  |  | inactive | inactive |  | inactive |  | inactive | inactive | 7.15% |
| CCC(CC)C(=O)O | inactive | inactive | inactive | inactive | inactive | inactive | inactive | inactive | inactive | inactive | 15 | inactive | inactive | inactive |  |  | inactive | inactive |  |  |
| CC(C)(O)C(=O)O | inactive | inactive |  | inactive | inactive | inactive |  | inactive | inactive | inactive | 6.64 | inactive | inactive | inactive |  |  | inactive | inactive |  |  |
| Clc1cccc(C(c2ccc3nc[nH]c3c2)n2ccnc2)c1 (configuration not stated) | inactive |  | inactive | inactive | inactive | inactive |  | inactive |  | inactive | -17.1 | inactive | inactive | inactive |  | inactive |  | inactive |  |  |
